# How the values were obtained:
# Assay in all cases: DAPPL (digital affinity profiling via proximity ligation, sequencing); 10 mM Tris-HCl pH 7.5, 50 mM NaCl, 1 mM DTT, 4% glycerol, room temperature, 30 min; GST-TFs on glutathione beads, 16-mer random dsDNA library, 0.1% formaldehyde crosslink after washing; high values mean tight binding
# Conditions in all cases: protein: recombinant; tags: N-terminal GST; dsDNA, one strand shown
# [1] = biological target: T1, ELK1 (Homo sapiens, UniProt P19419 1-428)
# T1 sequence: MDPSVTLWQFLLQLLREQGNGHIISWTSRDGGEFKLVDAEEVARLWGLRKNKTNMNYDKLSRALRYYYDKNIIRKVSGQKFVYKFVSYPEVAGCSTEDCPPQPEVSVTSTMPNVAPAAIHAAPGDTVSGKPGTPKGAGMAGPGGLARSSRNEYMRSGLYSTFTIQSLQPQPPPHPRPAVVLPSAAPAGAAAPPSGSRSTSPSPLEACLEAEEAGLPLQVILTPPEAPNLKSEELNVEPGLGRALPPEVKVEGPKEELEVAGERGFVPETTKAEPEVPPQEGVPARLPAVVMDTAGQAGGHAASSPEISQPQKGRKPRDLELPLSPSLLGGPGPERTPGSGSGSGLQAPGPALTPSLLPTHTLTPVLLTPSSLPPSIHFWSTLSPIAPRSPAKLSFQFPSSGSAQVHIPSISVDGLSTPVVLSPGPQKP
# Method in brief: (§1)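 The binding signal reported is, for every hexamer, its read frequency for a factor over its read frequency for the tag-only sample. Reads came from pools of yeast-expressed, GST-fused human transcription factors on glutathione beads, barcoded with DNA and mixed with that sample, which were incubated with 200 nmole of a random double-stranded 16-mer DNA library in Tris/NaCl/DTT/glycerol buffer at room temperature for 30 min. After washing, the pools were crosslinked with 0.1% formaldehyde, proximity-ligated with BsaI/T4 ligase for 1 h at 37 °C, PCR-amplified and sequenced on an Illumina NextSeq500.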
# [2] = biological target: T2, GABPA (Homo sapiens, UniProt Q06546 1-454)
# T2 sequence: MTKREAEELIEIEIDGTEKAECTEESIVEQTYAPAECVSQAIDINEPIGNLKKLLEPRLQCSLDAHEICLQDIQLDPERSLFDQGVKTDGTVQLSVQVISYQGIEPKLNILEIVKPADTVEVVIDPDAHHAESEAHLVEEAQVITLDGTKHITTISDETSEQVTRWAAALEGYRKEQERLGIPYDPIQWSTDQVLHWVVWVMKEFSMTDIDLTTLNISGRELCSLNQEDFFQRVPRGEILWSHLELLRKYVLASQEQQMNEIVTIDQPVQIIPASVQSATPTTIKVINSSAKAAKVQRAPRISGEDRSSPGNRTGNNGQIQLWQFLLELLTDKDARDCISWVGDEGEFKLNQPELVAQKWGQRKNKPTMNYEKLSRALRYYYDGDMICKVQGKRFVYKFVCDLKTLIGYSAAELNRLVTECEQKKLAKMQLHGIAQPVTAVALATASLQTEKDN
# Method in brief: as §1
# [3] = biological target: ELF1 (Homo sapiens, UniProt P32519 1-619)
# ELF1, sequence (P32519 whole entry): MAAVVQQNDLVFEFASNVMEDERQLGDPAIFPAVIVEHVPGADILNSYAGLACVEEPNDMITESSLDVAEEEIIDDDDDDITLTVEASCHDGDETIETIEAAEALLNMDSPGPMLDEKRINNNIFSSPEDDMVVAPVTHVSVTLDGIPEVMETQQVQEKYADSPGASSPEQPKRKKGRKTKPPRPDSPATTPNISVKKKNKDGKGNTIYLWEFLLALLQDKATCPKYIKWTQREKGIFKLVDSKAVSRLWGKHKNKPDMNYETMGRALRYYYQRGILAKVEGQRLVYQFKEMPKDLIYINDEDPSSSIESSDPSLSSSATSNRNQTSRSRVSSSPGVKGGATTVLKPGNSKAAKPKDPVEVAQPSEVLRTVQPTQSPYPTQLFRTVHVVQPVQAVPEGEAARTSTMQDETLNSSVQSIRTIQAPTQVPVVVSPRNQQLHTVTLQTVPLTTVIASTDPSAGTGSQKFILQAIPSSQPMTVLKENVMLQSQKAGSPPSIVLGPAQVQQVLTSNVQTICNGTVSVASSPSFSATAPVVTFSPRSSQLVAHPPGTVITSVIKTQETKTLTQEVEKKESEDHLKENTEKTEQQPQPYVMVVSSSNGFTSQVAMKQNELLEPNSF
# Method in brief: as §1
# [4] = biological target: T3, EHF (Homo sapiens, UniProt Q9NZC4 1-300)
# T3 sequence: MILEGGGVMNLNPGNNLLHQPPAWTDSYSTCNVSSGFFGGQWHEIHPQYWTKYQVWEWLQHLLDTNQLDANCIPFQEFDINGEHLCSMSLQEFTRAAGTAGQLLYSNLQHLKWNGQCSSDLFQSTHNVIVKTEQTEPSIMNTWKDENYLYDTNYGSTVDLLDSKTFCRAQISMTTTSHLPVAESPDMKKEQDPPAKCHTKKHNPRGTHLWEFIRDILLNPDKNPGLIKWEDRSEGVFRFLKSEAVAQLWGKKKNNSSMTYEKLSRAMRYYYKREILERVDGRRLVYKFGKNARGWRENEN
# Method in brief: as §1
# [5] = biological target: SPIB (Homo sapiens, UniProt Q01892 1-262)
# SPIB, sequence (Q01892 whole entry): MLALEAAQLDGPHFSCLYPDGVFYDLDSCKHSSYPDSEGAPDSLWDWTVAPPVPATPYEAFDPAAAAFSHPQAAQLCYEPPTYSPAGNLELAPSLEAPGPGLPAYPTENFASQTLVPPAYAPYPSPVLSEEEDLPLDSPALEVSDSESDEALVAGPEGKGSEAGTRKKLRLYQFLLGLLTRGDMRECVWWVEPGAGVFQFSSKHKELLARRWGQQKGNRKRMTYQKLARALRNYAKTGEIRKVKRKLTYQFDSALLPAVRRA
# Method in brief: as §1
# [6] = biological target: T4, FEV (Homo sapiens, UniProt Q99581 1-238)
# T4 sequence: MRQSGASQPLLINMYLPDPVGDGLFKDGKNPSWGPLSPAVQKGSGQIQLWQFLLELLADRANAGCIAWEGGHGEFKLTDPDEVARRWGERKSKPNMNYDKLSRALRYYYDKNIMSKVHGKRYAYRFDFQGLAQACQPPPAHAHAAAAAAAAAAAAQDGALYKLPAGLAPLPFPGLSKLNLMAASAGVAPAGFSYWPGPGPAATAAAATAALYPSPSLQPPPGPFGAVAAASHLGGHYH
# Method in brief: as §1
# [7] = biological target: ETV5 (Homo sapiens, UniProt P41161 1-510)
# ETV5, sequence (P41161 whole entry): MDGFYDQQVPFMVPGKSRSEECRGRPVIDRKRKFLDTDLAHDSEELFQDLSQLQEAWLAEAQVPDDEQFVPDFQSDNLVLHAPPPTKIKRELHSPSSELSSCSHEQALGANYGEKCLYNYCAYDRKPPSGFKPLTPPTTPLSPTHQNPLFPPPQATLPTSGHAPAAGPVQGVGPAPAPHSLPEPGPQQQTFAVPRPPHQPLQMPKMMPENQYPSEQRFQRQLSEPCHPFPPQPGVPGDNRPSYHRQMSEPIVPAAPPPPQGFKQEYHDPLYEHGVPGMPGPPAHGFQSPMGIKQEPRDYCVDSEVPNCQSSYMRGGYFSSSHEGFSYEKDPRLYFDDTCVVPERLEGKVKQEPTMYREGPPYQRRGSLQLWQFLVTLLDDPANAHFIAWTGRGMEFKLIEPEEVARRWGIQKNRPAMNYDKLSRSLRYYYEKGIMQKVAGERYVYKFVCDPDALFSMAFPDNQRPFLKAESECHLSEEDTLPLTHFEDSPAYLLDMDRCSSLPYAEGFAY
# Method in brief: as §1
# [8] = biological target: ELF4 (Homo sapiens, UniProt Q99607 1-663)
# ELF4, sequence (Q99607 whole entry): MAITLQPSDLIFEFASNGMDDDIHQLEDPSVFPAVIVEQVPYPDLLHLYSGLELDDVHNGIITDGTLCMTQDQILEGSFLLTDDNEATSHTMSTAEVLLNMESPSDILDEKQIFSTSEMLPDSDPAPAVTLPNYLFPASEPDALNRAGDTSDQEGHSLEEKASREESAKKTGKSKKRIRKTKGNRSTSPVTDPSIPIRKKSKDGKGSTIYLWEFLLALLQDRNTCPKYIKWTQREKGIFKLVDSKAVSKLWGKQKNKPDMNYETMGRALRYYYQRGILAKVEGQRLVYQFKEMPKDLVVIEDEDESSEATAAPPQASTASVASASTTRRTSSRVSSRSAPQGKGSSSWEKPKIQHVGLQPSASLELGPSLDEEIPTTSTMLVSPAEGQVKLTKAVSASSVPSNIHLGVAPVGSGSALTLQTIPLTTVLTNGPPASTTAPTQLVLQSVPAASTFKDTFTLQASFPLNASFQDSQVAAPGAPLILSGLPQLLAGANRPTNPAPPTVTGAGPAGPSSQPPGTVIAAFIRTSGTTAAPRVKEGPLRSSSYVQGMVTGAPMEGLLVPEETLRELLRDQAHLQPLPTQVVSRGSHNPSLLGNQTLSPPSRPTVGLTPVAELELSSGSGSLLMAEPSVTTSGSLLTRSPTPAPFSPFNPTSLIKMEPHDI
# Method in brief: as §1
# [9] = biological target: T5, ELK4 (Homo sapiens, UniProt P28324-2 1-405)
# T5 sequence: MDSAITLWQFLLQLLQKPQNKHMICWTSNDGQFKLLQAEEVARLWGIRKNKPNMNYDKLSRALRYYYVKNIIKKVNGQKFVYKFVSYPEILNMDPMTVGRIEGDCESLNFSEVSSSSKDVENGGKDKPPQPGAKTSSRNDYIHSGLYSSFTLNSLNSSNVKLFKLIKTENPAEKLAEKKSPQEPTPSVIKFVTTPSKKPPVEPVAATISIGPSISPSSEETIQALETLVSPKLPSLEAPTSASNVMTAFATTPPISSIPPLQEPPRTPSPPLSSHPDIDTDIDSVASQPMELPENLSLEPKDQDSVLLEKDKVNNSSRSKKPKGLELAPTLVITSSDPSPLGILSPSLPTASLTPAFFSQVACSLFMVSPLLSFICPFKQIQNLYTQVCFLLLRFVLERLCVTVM
# Method in brief: as §1
# [10] = biological target: T6, ETV2 (Homo sapiens, UniProt O00321 1-342)
# T6 sequence: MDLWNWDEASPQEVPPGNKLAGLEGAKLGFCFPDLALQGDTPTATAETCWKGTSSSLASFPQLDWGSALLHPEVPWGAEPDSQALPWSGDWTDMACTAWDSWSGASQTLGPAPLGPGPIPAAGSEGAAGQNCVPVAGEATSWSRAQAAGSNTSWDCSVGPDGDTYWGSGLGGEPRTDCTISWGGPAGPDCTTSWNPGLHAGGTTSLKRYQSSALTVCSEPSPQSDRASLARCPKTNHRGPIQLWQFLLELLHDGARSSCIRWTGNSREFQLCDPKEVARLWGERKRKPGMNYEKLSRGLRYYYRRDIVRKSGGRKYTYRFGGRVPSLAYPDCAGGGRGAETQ
# Method in brief: as §1
# [11] = biological target: T7, ELF3 (Homo sapiens, UniProt P78545 1-371)
# T7 sequence: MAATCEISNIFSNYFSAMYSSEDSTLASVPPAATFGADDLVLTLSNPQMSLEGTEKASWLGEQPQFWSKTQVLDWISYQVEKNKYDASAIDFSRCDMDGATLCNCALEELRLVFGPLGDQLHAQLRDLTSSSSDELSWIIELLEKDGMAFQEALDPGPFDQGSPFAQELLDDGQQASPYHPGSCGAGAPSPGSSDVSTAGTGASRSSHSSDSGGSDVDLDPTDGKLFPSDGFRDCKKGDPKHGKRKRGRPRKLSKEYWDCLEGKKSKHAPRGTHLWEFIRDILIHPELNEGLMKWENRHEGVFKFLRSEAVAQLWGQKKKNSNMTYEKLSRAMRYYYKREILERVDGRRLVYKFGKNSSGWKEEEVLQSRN
# Method in brief: as §1
# [12] = biological target: ETV1 (Homo sapiens, UniProt P50549 1-477)
# ETV1, sequence (P50549 whole entry): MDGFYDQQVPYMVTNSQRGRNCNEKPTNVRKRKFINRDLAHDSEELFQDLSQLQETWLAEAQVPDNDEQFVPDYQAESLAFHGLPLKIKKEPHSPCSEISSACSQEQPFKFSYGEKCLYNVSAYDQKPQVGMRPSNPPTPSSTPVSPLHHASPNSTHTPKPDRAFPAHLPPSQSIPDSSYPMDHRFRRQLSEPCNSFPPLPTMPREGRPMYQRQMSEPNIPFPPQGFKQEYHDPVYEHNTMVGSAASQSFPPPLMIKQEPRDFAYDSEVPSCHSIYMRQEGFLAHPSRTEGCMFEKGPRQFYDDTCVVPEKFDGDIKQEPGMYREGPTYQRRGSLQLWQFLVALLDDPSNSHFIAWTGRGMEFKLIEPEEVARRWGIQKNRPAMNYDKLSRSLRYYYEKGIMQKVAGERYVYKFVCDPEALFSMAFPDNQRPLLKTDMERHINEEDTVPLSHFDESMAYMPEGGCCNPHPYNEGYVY
# Method in brief: as §1
# [13] = biological target: T8, ERF (Homo sapiens, UniProt P50548 1-548)
# T8 sequence: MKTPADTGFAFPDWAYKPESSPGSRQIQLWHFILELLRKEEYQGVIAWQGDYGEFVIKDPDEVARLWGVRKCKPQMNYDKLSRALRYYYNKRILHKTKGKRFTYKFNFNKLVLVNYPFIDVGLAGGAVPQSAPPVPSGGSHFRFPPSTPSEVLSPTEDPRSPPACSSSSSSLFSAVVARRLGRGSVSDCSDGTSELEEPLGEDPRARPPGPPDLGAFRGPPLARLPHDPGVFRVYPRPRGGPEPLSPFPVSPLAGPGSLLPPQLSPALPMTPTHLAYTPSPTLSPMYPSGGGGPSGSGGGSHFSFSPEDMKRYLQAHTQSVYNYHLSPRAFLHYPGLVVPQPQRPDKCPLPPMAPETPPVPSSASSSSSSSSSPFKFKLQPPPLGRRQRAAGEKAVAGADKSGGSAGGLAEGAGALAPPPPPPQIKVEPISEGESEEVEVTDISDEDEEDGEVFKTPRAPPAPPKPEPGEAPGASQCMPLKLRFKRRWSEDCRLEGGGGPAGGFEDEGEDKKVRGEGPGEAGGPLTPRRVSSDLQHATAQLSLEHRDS
# Method in brief: as §1
# [14] = biological target: T9, ETS2 (Homo sapiens, UniProt P15036 1-469)
# T9 sequence: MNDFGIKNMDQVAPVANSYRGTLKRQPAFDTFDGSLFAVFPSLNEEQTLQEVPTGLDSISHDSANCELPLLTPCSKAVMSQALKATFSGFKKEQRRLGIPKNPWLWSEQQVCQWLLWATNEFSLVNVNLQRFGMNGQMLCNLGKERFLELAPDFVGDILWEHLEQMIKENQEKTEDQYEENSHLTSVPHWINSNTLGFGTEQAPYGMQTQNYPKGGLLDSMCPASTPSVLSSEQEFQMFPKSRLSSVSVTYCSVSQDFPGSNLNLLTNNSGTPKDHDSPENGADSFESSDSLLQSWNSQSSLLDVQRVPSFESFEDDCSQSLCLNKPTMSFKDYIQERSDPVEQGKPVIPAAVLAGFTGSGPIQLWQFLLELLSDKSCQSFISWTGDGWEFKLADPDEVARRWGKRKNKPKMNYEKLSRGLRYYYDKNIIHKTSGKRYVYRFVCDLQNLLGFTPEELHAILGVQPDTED
# Method in brief: as §1
# [15] = biological target: T10, ETV3 (Homo sapiens, UniProt P41162-2 1-143)
# T10 sequence: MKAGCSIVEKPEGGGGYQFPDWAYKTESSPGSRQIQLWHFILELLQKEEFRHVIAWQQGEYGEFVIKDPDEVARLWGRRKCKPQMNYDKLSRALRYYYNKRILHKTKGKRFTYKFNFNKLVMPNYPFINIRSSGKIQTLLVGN
# Method in brief: as §1
# [16] = biological target: ETV6 (Homo sapiens, UniProt P41212 1-452)
# ETV6, sequence (P41212 whole entry): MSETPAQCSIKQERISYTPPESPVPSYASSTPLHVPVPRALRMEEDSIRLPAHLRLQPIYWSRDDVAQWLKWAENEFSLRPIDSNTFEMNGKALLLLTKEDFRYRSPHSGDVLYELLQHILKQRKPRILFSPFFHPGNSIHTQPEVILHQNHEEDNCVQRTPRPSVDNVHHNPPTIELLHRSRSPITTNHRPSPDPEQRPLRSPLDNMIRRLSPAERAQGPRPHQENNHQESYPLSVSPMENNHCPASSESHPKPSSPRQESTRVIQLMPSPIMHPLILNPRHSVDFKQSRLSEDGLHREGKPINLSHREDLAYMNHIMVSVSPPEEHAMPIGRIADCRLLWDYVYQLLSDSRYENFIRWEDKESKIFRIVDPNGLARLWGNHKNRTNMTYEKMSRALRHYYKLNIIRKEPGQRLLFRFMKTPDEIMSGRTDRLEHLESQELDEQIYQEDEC
# Method in brief: as §1
sequence,measurement,setting,value
AGCAAA,binding signal,[1],"1.04 fold enrichment (6-mer frequency, TF over GST control)"
same,binding signal,[2],"1.06 fold enrichment (6-mer frequency, TF over GST control)"
same,binding signal,[3],"1.07 fold enrichment (6-mer frequency, TF over GST control)"
same,binding signal,[4],"1.03 fold enrichment (6-mer frequency, TF over GST control)"
same,binding signal,[5],"1.04 fold enrichment (6-mer frequency, TF over GST control)"
same,binding signal,[6],"1.02 fold enrichment (6-mer frequency, TF over GST control)"
same,binding signal,[7],"1.07 fold enrichment (6-mer frequency, TF over GST control)"
same,binding signal,[8],"1.05 fold enrichment (6-mer frequency, TF over GST control)"
same,binding signal,[9],"1.05 fold enrichment (6-mer frequency, TF over GST control)"
same,binding signal,[10],"1.17 fold enrichment (6-mer frequency, TF over GST control)"
same,binding signal,[11],"1.21 fold enrichment (6-mer frequency, TF over GST control)"
same,binding signal,[12],"1.09 fold enrichment (6-mer frequency, TF over GST control)"
same,binding signal,[13],"1.05 fold enrichment (6-mer frequency, TF over GST control)"
same,binding signal,[14],"1.02 fold enrichment (6-mer frequency, TF over GST control)"
same,binding signal,[15],"1.06 fold enrichment (6-mer frequency, TF over GST control)"
same,binding signal,[16],"1.05 fold enrichment (6-mer frequency, TF over GST control)"
